Compound activity from PubChem.
Rows were chosen to be rich in hits. Some 2.3% of all compounds tested hit in one or more screens of this group.
p53ts 39C kill: p53ts cell cytotoxicity, nonpermissive temperature | AID 902 | H1299-p53A138V viability at 39C, ATP luminescence, 24 h | 130,000 tested, 1.5% active | Potency, µM (top dose mostly 46.1 µM), for inactives: at the highest dose activity change, negative = cell killing, usual class: cytotoxic; also: % is scaled to controls: 0 for no effect and ±100 for the full control effect; nearly all actives have a fitted effect of over 55% in size
IkB signaling: suppresses IkB signaling in ABC-DLBCL reporter cells | ABC-DLBCL IkBa-CBG/CBR dual luciferase ratio, 4 h; response scale: scaled: untreated 0%, proteasome inhibitor 100% | Potency, µM (highest dose often 57.1 µM), for the others: at the top dose IkBa stabilization activation | AID 445 | 110,000 tested, 0.04% active; active = well fitted curve in the direction sought with a large enough effect in the signal ratio, not every such curve was filed as active; inconclusive = small, poorly fitted or top-dose-only effect, or a change in a side signal; the % refers to the signal ratio;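 also: the direction sought is a rising ratio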
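Curves were fitted separately to fusion (green), unfused (red) and ratio luminescence, then classed by r2, magnitude and activity. Cells: OCI-Ly3, 4 h compound plus doxycycline at 37C; 10 uM MG-132 defined full response.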
p53ts 32C tox: kills p53ts cells at the permissive temperature; H1299-p53A138V at 32C, ATP luminescence viability, 24 h; Potency, µM (doses to about 46.1 µM), inactives show at the top dose activity change, negative = cytotoxicity, hits mostly cytotoxic; 130,000 tested, 0.93% active; AID 924;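 also: 0% = DMSO and -100% = full killing by reference compound; nearly all actives have a fitted effect of over 55% in size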
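H1299-p53 A138V cells (temperature-sensitive p53) exposed 24 h to up to 46 uM compound at 32C, where p53 is wild-type in conformation. Viability read as ATP luminescence and normalised to DMSO and 100 uM tamoxifen. AC50 fitted with the Hill equation.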
ERK AVP inh: vasopressin-driven ERK pathway inhibition; HEK293-V1b, vasopressin-stimulated pERK AlphaScreen; Potency, µM (series often up to 57.5 µM), inactives show top-dose activity, negative = inhibition, hits mostly inhibitors; 72,000 tested, 0.99% active; also: % is scaled to controls: 0 for no effect and ±100 for the full control effect; nearly all actives have a fitted effect of over 55% in size
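HEK293 cells stably expressing V1b receptor, seeded overnight in 1% FBS, were treated with compounds for 30 min at 37C, then stimulated 5 min with 25 nM vasopressin; phospho-ERK read by AlphaScreen SureFire after lysis.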
Peg3 imprint: genomic imprint erasure induction. mouse ES Peg3-LacZ reporter, beta-gal luminescence, 40 h. Potency, µM (highest dose often 60.7 µM), inactives show at the highest dose activity change, positive = activation, most hits filed as activators. 110,000 tested, 0.02% active. AID 1948
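Readout: BetaGlo luminescence (5 min, room temp) for LacZ from the normally silent maternal Peg3 allele in female Peg3LacZ-Neo ES cells. Cells 300/well, 40 h, 37C, 5% CO2. Data normalized per plate to negative controls.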
An asterisk follows results filed as active; [ ] = dose if it differs, or a comment. Unless noted, calls follow the shape of the dose curve; as a rule, active = well fitted curve in the direction sought with a large enough effect; inconclusive = small, poorly fitted or top-dose-only effect, or another doubt; inactive = no such curve, though single readings can be large; an effect the other way counts as inactive or inconclusive. Potency is read from the fitted curve at half-maximal effect.

CCCCCCCCCCCCC/C=C\[C@H](O)[C@H](N)CO was read as IkB signaling -18%.
Screening O=C(Nc1onc2c1CCCC2)c1ccccc1 returned p53ts 39C kill inconclusive, IkB signaling -1%, p53ts 32C tox inconclusive and Peg3 imprint -48%[10.9 µM].
CCn1c(NC(C)=O)nc2ccccc21 was read as p53ts 39C kill 26% and p53ts 32C tox 6%.
C[N+](C)(C)C(C1=CCCC1=O)c1ccccc1 (stereo not drawn) was read as Peg3 imprint -12%[10.9 µM].
Screening CC1CCC(C(=O)O)([C@H](Br)C(=O)O)CC1 (stereo partly drawn) returned p53ts 39C kill -1%[9.22 µM], IkB signaling 0%[11.4 µM], p53ts 32C tox 2%[9.22 µM], ERK AVP inh 8%[11.5 µM] and Peg3 imprint -1%[10.9 µM].
For CCOC(=O)CCN1CCN(C(=O)c2ccc(-n3c(=O)c(=O)[nH]c4ccccc43)cc2)CC1 the results were p53ts 39C kill 11% and p53ts 32C tox -5%.
COC(=O)c1cc(-c2ccc(OC)c(OC)c2)on1 was read as p53ts 39C kill 2%, IkB signaling 0%, p53ts 32C tox -11%, ERK AVP inh 7.9µM* and Peg3 imprint -14%.
Screening CCOC(=O)c1ccc(-n2c(N)c(C(=O)NCc3ccco3)sc2=S)cc1 returned p53ts 39C kill -13%, IkB signaling 1%, p53ts 32C tox 0%, ERK AVP inh 20µM* and Peg3 imprint -13%.
For Cc1cccc(C)c1OCCCn1c(CCNC(=O)C2CCCCC2)nc2ccccc21 the results were p53ts 39C kill 16µM*, IkB signaling inconclusive, p53ts 32C tox inconclusive and Peg3 imprint -17%[10.9 µM].
CC(=NCc1ccco1)c1c(C)[nH]n(-c2nc3ccccc3s2)c1=O was read as p53ts 39C kill 7.9µM*, IkB signaling inconclusive, p53ts 32C tox inconclusive, ERK AVP inh -16% and Peg3 imprint -93%.
`O=C(O)C1=C/C(=C(/c2ccccc2)c2cc(C(=O)O)c(O)c3ccccc23)c2ccccc2C1=O` gave p53ts 39C kill 10%[9.22 µM], IkB signaling 3%[11.4 µM], p53ts 32C tox -19%[9.22 µM], ERK AVP inh -26%[11.5 µM] and Peg3 imprint 11%[10.9 µM].
`Clc1ccc(OCc2nc(-c3ccccn3)no2)c(Br)c1` gave p53ts 39C kill 13µM*, IkB signaling 6%, p53ts 32C tox 13µM*, ERK AVP inh -7% and Peg3 imprint -81%.
Screening CC1=C(c2ccc(C)c(C)c2)S(=O)(=O)N=C1N1CCC(C(=O)NCCc2ccc(Cl)cc2)CC1 returned p53ts 39C kill 13µM*, IkB signaling 0%, p53ts 32C tox inconclusive and Peg3 imprint -2%[10.9 µM].
For c1nc(N2CCCC2)c2[nH]cnc2n1 the results were p53ts 39C kill 22%, IkB signaling -2%, p53ts 32C tox 57%, ERK AVP inh 32µM* and Peg3 imprint 10%.
`COc1cc(OC)c(-c2cc(C(=O)NCc3ccc(F)cc3)c3c(-c4ccccc4)[nH]nc3n2)cc1OC` gave p53ts 39C kill inconclusive, IkB signaling 1%, p53ts 32C tox 8.9µM* and Peg3 imprint 12%[10.9 µM].
`O=C(O)[C@@H]1[C@@H](C(=O)NCc2ccccn2)[C@@H]2C=C[C@@H]1O2` gave p53ts 39C kill 1%[9.22 µM], IkB signaling 1%[11.4 µM], p53ts 32C tox 5%[9.22 µM], ERK AVP inh -17%[11.5 µM] and Peg3 imprint 4%[10.9 µM].
For CC(=O)OC[C@@H]1O[C@H](CCO/N=C(\C)CCN2CCc3nc(-c4ccccc4)c(-c4ccccc4)cc3C2)C=C[C@@H]1OC(C)=O the results were p53ts 39C kill 7%[9.22 µM], p53ts 32C tox 13%[9.22 µM] and ERK AVP inh -4%[11.5 µM].
For CCCCN1C(=O)C(O)(CC(=O)c2ccc(CC)cc2)c2cc(Br)ccc21 (stereo not drawn) the results were p53ts 39C kill inconclusive, IkB signaling 17%, p53ts 32C tox inconclusive and Peg3 imprint 6%[10.9 µM].
`c1ccc(Nc2nc(-c3cccnc3)cs2)nc1` gave p53ts 39C kill 16µM*, IkB signaling inconclusive, p53ts 32C tox inconclusive, ERK AVP inh -8% and Peg3 imprint -81%.
`N[C@@H](C(=O)O)[C@H](O)C(=O)O` gave IkB signaling 6%.
Screening CCN1C=CC(=C2C(=O)c3ccccc3C2=O)C=C1 returned p53ts 39C kill 0.25µM*, IkB signaling inconclusive, p53ts 32C tox 0.25µM*, ERK AVP inh -8% and Peg3 imprint -94%.
For COc1cccc(-c2cc(=O)c3ccc(OC)cc3o2)c1 the results were p53ts 39C kill -16%, p53ts 32C tox -12%, ERK AVP inh inconclusive and Peg3 imprint -20%.
For Cc1cc(C(=O)CSc2nnc(N)s2)c(C)n1CCc1ccc(Cl)cc1 the results were p53ts 39C kill 1%, IkB signaling inconclusive, p53ts 32C tox 15%, ERK AVP inh 24% and Peg3 imprint inconclusive.
CC1CCN(C(=O)CSc2c3c(nc4cc(Cl)ccc24)CCCC3)CC1 was read as p53ts 39C kill 16µM*, IkB signaling inconclusive, p53ts 32C tox -28% and Peg3 imprint 7%[10.9 µM].
`COC(=O)C(C(=O)OC)C1O[C@@]23COCCC2(C)C3c2ccccc21` (stereo partly drawn) gave p53ts 39C kill 13%[9.22 µM], p53ts 32C tox 5%[9.22 µM] and ERK AVP inh 29%[11.5 µM].
`COC1=C(OC)C(=O)c2ccccc2C1=O` gave p53ts 39C kill 4µM*, IkB signaling 20%, p53ts 32C tox 6.3µM*, ERK AVP inh 20% and Peg3 imprint -30%.
For Nc1ccc2nc(-c3cc(Cl)c(N)c(Cl)c3)[nH]c2c1 the results were p53ts 39C kill inconclusive and p53ts 32C tox 14µM*.
Screening Cc1ccc(CNS(=O)(=O)c2cc(C(=O)Nc3ccc(C(C)C)cc3)ccc2F)cc1 returned p53ts 39C kill inconclusive, IkB signaling inconclusive, p53ts 32C tox inconclusive and Peg3 imprint -16%[10.9 µM].
Screening OCc1cc(C(O)CNCCCCCCOCCCCc2ccccc2)ccc1O (stereo not drawn) returned p53ts 39C kill 13µM*, p53ts 32C tox inconclusive, ERK AVP inh inconclusive and Peg3 imprint -55%.
`CCC(=O)Nc1cccc(NC(=O)c2cc3ccccc3o2)c1` gave p53ts 39C kill 13µM*, IkB signaling inconclusive, p53ts 32C tox 10µM*, ERK AVP inh -12% and Peg3 imprint -76%.
